From PubChem BioAssay (NCI)
About 83,000 compounds went through this panel and 20% of them were active in at least one assay; those are over-represented in the sample as a whole.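 Step 1: grow cells in 96-well plates. Step 2: add test compound at a single concentration. Step 3: incubate 48 h. Step 4: record percent growth.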 The source made the active and inactive calls.

test system: HCC-2998 colon; experiment: NCI-60 one-dose screen, 48 h (100 = growth as untreated, 0 = no growth, -100 = all killed); details: 10 µM unless noted
Procedure: Growth inhibition of the HCC-2998 human tumor cell line is measured as a screen for anti-cancer activity. Cells are grown in 96 well plates and exposed to the test compound for 48 hours. Compounds are tested at a single concentration, which is 10^-5 M for most compounds. The reported endpoint is percent growth (GI% or GIPRCNT), where numbers from 0 - 100% represent growth inhibition, and numbers from -100% - 0 represent cell death. For example, a value of 40 represents 60% growth inhibition. A value of 0 means no net growth occurred over the course of the experiment. A value of -40 indicates 40% of cells at the beginning of the experiment died by the end of the experiment. A value of -100 means all cells are dead at the end of the experiment.
NCI-60 Human Tumor Cell Lines Screen was performed using the standard one-dose NCI protocol, which is described in more detail at https://dtp.cancer.gov/discovery_development/nci-60/default.htm.
Compounds with GIPRCNT values below 10 were considered active. Activity score was based on GIPRCNT using the following formula: […]
Score is 0 for GIPRCNT values of 100 or above, 50 for GIPRCNT values of 0, and 100 for GIPRCNT values of -100.

Compound	growth
CCCCCN(CCCCC)C(=O)C(CCC(=O)O)NC(=O)c1ccc(Cl)c(Cl)c1 (stereo not given)	113% (inactive)
COC(=O)OC1C(O[C@H]2C[C@H]3[C@@H]4CC=C5C[C@@H](O)CC[C@]5(C)[C@H]4CC[C@]3(C)[C@H]2[C@H](C)C(=O)CCC(C)C)OCC(O)C1OC1OCC(O)C(O)C1OC(=O)c1ccc(OC)cc1 (stereo not given in full)	53.7% (inactive)
COc1cc(/C=N/NC(=O)Cn2c(-c3ccc(C)o3)nc3ccccc32)ccc1OCc1ccccc1	103% (inactive)
CCOC(=O)C1=C(C(=O)OCC)N(c2cc(OC)c(OC)c(OC)c2)C(N)=C(C#N)C1c1cc(=O)[nH]c2ccccc12 (stereo not given)	108% (inactive)
CS(=O)(=O)c1ccc(C(=O)N/N=C/c2ccc3c(c2)OCO3)cc1	93% (inactive)
C=C1C(=O)O[C@H]2[C@H]1CC/C(COC(=O)NCc1c[nH]c3ccc(OC)cc13)=C\CC[C@@]1(C)O[C@@H]21	45.1% (inactive)
COc1ccc(-c2conc2-n2nc(-c3ccccc3)nc2-c2ccccc2)cc1	105% (inactive)
c1coc(CNc2c3ccccc3nc3ccccc23)c1	68.9% (inactive)
CCCCCCCCCCCC1=NC(C)(C)CN1C(C)C	-58.5% (active)
CCc1c(C)c2ccc(O)c(-c3cc(-c4ccccc4)c(C#N)c(=O)[nH]3)c2oc1=O	111% (inactive)
CN(C)CCNC(=O)n1cc(-c2ccncc2)c(-c2cc(O)cc(Cl)c2)n1	119% (inactive)
COc1cc(NCC(O)CN(CC(C)C)CC(C)C)c2ncccc2c1 (stereo not given)	93.6% (inactive)
Cc1ccc(C(CN(C)C)C(=O)c2ccccc2)cc1 (stereo not given)	101% (inactive)
S=C(S)Oc1cccc2cccnc12	113% (inactive)
Brc1ccsc1Br	105% (inactive)
Cc1[nH]c2ccccc2c1C1=CC(=O)C=CC1=O	98.8% (inactive)
c1cn2cc(-c3ccc4ncn(C5CCCCC5)c4c3)nc(-c3ccc4c(c3)ncn4C3CCCCC3)c2n1	-93.4% (active)
CN1C(=O)N(C)C2C1NN=c1s/c(=C\c3ccsc3)c(=O)n12 (stereo not given)	73.7% (inactive)
CCCNCCC(C)=O	99.6% (inactive)
CS(=O)(=O)c1ccc(C(=O)N2N=C(c3ccccc3)CC2c2ccc3c(c2)OCO3)cc1 (stereo not given)	99.3% (inactive)

Compound	growth
CC(=O)C1CCC2C3CC(C)=C4CC(O)CCC4(C)C3CCC12C (stereo not given)	98.8% (inactive)
COc1ccc2nc3ccccc3c(NCc3ccc(C)cc3)c2c1	-57.9% (active)
Oc1ccc(-c2nc3ccccc3s2)cc1CN(Cc1ccccn1)Cc1ccccn1	5.52% (active)
CCCCSc1ncnc2c1ncn2C1CCCCO1 (stereo not given)	111% (inactive)
O=C1OCC2=C1C(c1ccccc1)c1cc3c(cc1N2CCO)CCC3 (stereo not given)	-19.8% (active)
O=C1C(Cl)=C(Nc2cccc3ccccc23)C(=O)c2ccccc21	103% (inactive)
O=C1C=CN2C(=O)CC=CC2[C@@H]1O (stereo not given in full)	114% (inactive)
O=C(CSc1nc2c(n1Nc1ccccc1)-c1ccccc1SC2)Nc1nccs1	99.7% (inactive)
CNC(=O)OC1C(O[C@H]2C[C@H]3[C@@H]4CC=C5C[C@@H](O)CC[C@]5(C)[C@H]4CC[C@]3(C)[C@H]2[C@H](C)C(=O)CCC(C)C)OCC(O)C1OC1OCC(O)C(O)C1OC(=O)c1ccc(OC)cc1 (stereo not given in full)	67.3% (inactive)
COc1cc(NCCC2CCCCN2)c2ncccc2c1OC (stereo not given)	80.6% (inactive)
FC(F)(F)c1nn[nH]n1	98.1% (inactive)
CCOC(=O)C#Cc1c(C(=O)OCC)nnn1[C@@H]1O[C@H](COC(C)=O)[C@@H](OC(C)=O)[C@H]1OC(C)=O	105% (inactive)
CC(C)(C)c1ccc(OC(=O)Nc2ccccc2)cc1	107% (inactive)
O=C(CCCCCCN1CC(=O)N2[C@@H](c3ccc(Cl)c(Cl)c3)c3[nH]c4ccccc4c3C[C@H]2C1=O)NO	61.9% (inactive)
COC(=O)[C@H](Cc1cn(C)cn1)NC(=O)[C@H](CC(C)C)NC(=O)Nc1cc(C(F)(F)F)cc(C(F)(F)F)c1	-90.3% [100 µM] (active)
COc1cc(OC)c(Cl)cc1N	106% (inactive)
CC(=O)OC[C@H]1O[C@@H](n2c(=O)cc(N)[nH]c2=O)C(OC(C)=O)[C@@H]1OC(C)=O (stereo not given in full)	106% (inactive)
O=C1/C(=C/c2ccccc2)SC(=Nc2ccccc2)N1Nc1ccccc1	20.3% (inactive)
O=C(NO)c1ccc(CNc2cccc3nc(C4CC4)n(-c4ccccc4)c(=O)c23)cc1	36% (inactive)
Cc1ccc(Nc2cc(Cl)c([N+](=O)[O-])cc2[N+](=O)[O-])cc1	42.4% (inactive)
